# 12-LOX inh = Primary qHTS assay for inhibitors of human arachidonate 12S-lipoxygenase (ALOX12): Round 2; Potency, µM (highest dose often 108 µM), usual class: inhibitors; AID 1671190, 2021; Polyunsaturated fatty acid lipoxygenase ALOX12 (Homo sapiens), P18054; purified 12hLO, xylenol orange hydroperoxide absorbance; actives 1.1% (n = 580,000)
#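 Hydroperoxide product was detected by ferrous iron/xylenol orange as the 573 to 405 nm absorbance ratio. Arachidonic acid at 40 uM (final) was turned over for 30 min at room temperature by 150 nM human 12hLO, pH 7.0 Hepes buffer, after 15 min compound preincubation.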
# ERG Ets-DNA blk = qHTS for Small Molecule Inhibitors of the ERG Ets/DNA interaction; Transcriptional regulator ERG (Homo sapiens), P11308; fluorescence polarization, His-ERG Ets domain / labelled DNA; Potency, µM (titrated, usually from 76.9 µM), usual class: inhibitors; actives 0.028% (n = 370,000); AID 624246, 2012; active = well fitted inhibition curve with a large enough effect in the polarisation, with a control signal flat; inconclusive = small, poorly fitted or top-dose-only effect, or effect the other way, or a change in a side signal; inactive = no such curve, though single readings can be large or run the other way; the % refers to the polarisation;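 note: polarization taken with two DNA probes labelled with fluorescein and Texas red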
# Target sequence (P11308 whole entry, looked up, the tested form may be a part): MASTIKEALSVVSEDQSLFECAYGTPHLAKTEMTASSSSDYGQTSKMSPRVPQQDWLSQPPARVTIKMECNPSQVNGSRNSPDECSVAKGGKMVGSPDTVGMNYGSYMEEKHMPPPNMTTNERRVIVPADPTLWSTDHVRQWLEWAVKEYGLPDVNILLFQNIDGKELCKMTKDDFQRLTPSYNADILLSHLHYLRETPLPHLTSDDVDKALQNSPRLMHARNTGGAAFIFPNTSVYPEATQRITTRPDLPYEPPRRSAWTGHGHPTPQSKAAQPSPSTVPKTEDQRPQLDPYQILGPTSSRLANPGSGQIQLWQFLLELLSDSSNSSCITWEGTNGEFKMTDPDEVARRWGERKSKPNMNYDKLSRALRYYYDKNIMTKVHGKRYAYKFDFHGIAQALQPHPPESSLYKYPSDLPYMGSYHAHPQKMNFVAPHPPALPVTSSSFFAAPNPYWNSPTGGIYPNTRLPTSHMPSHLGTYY
#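 His-tagged ERG Ets domain (1 uM in the protein solution; 300mM KCl, 50mM Tris-HCl, 1mM EDTA, 1mM DTT, pH 7.5) received compound, then a probe mix of 5 nM fluorescein-DNA and 100nM Texas-615-DNA. Fluorescence polarization was read for both dyes.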
# Giardia killer = Small Molecules that selectively kill Giardia lamblia: qHTS; actives 0.15% (n = 340,000); activity change, % at 7.66 µM, hits read low; Giardia lamblia trophozoite viability; in the data active = activity change below about -80%; inconclusive = between about -30% and that limit;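 note: parasites exposed to compound for two days anaerobically before the ATP read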
#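 Trophozoites 100 cells/well + cpd; 48 hrs, 37 deg C, anaerobic. ATPLite 1-Step added, 15-30 min RT, luminescence read (ATP-based viability).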
# PINK1 modulator = A Quantitative High throughput Screen to Identify Chemical Modulators of PINK1 Expression | Potency, µM (top dose mostly 76.6 µM), actives largely listed as activators | actives 0.2% (n = 410,000) | PINK1 immunofluorescence, high-content cytometry, 24 h; active = well fitted activation curve with a large enough effect; inconclusive = small, poorly fitted or top-dose-only effect; cell line not stated here; note: nearly all actives have a fitted effect of over 65% in size
#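 Measures PINK1 amount and localization on or inside mitochondria by immunofluorescence. Stable cells get compounds at 5 concentrations for 24 hours before fixation and staining; CCCP controls included.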
# miR-21 act = qHTS Assay for Modulators of miRNAs and/orActivators of miR-21; 340,000 tested, under 10 active; Potency, µM (titrated, usually from 38.3 µM), hits mostly activators; AID 2288, 2010; HeLa miR-21 FLuc reporter, luciferase, 48 h;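 note: miR-21 action dims this reporter so a rising signal means less miR-21 action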
#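 Luminescence from a firefly luciferase reporter carrying a miR-21 binding site downstream, stably expressed under a CMV promoter in HeLa cells that make miR-21 endogenously, reports miRNA modulation after 48 h compound exposure up to approximately 40uM final.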
# PTHR1 agonist = qHTS for PTHR1 Agonists: Primary Screen. Parathyroid hormone/parathyroid hormone-related peptide receptor (Homo sapiens), Q03431. HEK293 GP2 PTHR1 cells, GloSensor cAMP luminescence, 1 h. Potency, µM (series often up to 115 µM), usual class: activators. actives 0.075% (n = 410,000); note: nearly all actives have a fitted effect of over 55% in size
#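 HEK-293-derived GP2 cells expressing PTHR1 and a GloSensor cAMP reporter, 3,000/well, plated overnight, given luciferin plus IBMX (each 0.5 mM as added) for 1 h at 37 °C, then compound for 1 h at 37 °C. Luminescence was read after 15 min at room temperature.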
# Hits are given with their value; - = inactive; ? = inconclusive; . = no result shown; ! = repeats disagree. Most compounds without a hit are left out; they make up all but 1.3% or so of the library. Unless noted, calls come from the whole dose curve; as a rule, active = well fitted curve in the direction sought with a large enough effect; inconclusive = small, poorly fitted or top-dose-only effect, or another doubt; inactive = no such curve, though single readings can be large; an effect the other way counts as inactive or inconclusive.
SMILES,12-LOX inh,ERG Ets-DNA blk,Giardia killer,PINK1 modulator,miR-21 act,PTHR1 agonist
COc1cc(OC)cc(C2=Cc3ccc(OC)cc3C(CC(C)=O)N2c2ccc(C#CC3(O)CCCCC3)cc2)c1 (stereo not given),?,.,.,-,.,-
COc1cccc(CNC(=O)COC(=O)c2ccc(N3CCCC3=O)cc2)c1,-,.,.,-,.,-
Cc1ccc2c(CC(=O)Nc3ccc(N4CCN(C)CC4)cc3C)coc2c1,-,-,-,-,-,-
O=C(Cn1c(=O)n(Cc2ccccc2)c(=O)c2sc3ccccc3c21)Nc1ccccc1,-,-,.,-,-,-
O=[N+]([O-])c1ccc(/C=N/Nc2ncccc2[N+](=O)[O-])s1,-,-,-93,-,.,-
Cc1ccc(C)c(/C=C/C(=O)c2ccccc(=O)c2O)c1,20µM,-,-,-,?,-
CN1CCN(c2ncc3nc(-c4cc(F)cc(F)c4)c(=O)n(Cc4cccs4)c3n2)CC1,18µM,.,.,-,.,.
CC(=O)NN1C(=O)/C(=C2/Sc3ccccc3N2C)SC1=S,-,-,-,-,-,-
COc1ccc(C(NC(=O)/C=C/c2ccco2)c2ccc(OC)c(OC)c2)cc1 (stereo not given),45µM,-,-,-,-,-
Cc1[nH]c2ccccc2c1C(=O)CSc1n[nH]c(N)n1,-,-,-,-,-,-
NC(N)=NCCCCN=C(N)N,-,.,.,-,.,.
CCNC(=O)NC(=O)COC(=O)c1cc(-c2ccc(C)o2)nc2ccccc12,3.2µM,.,.,.,.,.
c1coc(-c2nc3ccccc3nc2-c2ccco2)c1,50µM,.,-,-,-,-
Cc1cc(C)c(CNC(=O)c2cc(-c3ccccc3C)cc3c2OCCN3C)c(=O)[nH]1,112µM,.,.,.,.,.
Cc1ccccc1OCC(=O)N(Cc1nnc(-c2ccc(Cl)cc2)o1)C(C)C,-,-,-,-,.,-
COc1ccccc1-c1cc(N2CCN(c3ccccn3)CC2)c2onc(C)c2n1,89µM,.,.,.,.,.
CS(=O)(=O)c1ccc(OCC2(CNS(=O)(=O)c3ccc(Cl)cc3)C[C@@H](O)[C@@H](O)C2)cc1 (stereo not given in full),79µM,.,.,.,.,.
O=C(c1ccc(NC(=S)Nc2ccc(Cl)c(Cl)c2)cc1)N1CCCC1,?,-,-,28µM,-,-
COC(=O)c1ccc2nc(-c3ccc(C)cc3)c(Cc3ccsc3)n2c1,40µM,.,.,-,.,-
CC(NC(=O)c1cc(-c2ccco2)nc2ccccc12)C(=O)NCc1ccccc1 (stereo not given),40µM,.,.,.,.,.
CCCCC1=CC2=CC(=O)C(C)(OC(=O)CC)C(=O)C2=CN1c1cccc(C#N)c1 (stereo not given),?,-,?,-,.,-
O=C(c1ccc(Oc2ccccc2)cc1)c1nc2c(n1O)CCCC2,-,-,-,-,-,-
CN(C)CCNC(=O)c1cc(-c2ccc(F)cc2)cc2ncn(C)c12,-,.,.,.,.,.
CCN(CC)C(=O)COC(=O)c1cc(-c2ccco2)nc2ccccc12,?,-,-,-,-,-
O=C(O)c1cccc(NC(=S)NC(NC(=O)c2ccco2)C(Cl)(Cl)Cl)c1 (stereo not given),-,-,-,-,-,-
SMILES,12-LOX inh,ERG Ets-DNA blk,Giardia killer,PINK1 modulator,miR-21 act,PTHR1 agonist
Cc1ccc(CN2C(=O)NC3(CCCN(C(=O)c4cc5ccccc5[nH]4)C3)C2=O)cc1 (stereo not given),13µM,.,.,.,.,.
CCCCNC(=O)CSc1nnc(Cc2ccccc2)n1CC,-,-,-,-,-,-
N=c1ccn(Cc2ccc(Cl)cc2)cc1,-,-,-,?,?,-
CCc1nc2c(OCCC3CCCCC3)cccn2c1N(C)C(=O)c1ccc(C)cc1,45µM,.,.,-,.,-
CCN(CC)c1ccc(C(=O)NNC(=O)C2CSC3(C)CCC(=O)N23)cc1 (stereo not given),-,-,-,-,.,-
O=C(CCC[C@H]1NC[C@@H]2C[C@H]1CN(Cc1ccccc1)C2)NCC1CCCCC1,-,.,.,.,.,.
CCc1ccc(CNC(=O)c2cc3cc(C)ccc3[nH]2)cc1,35µM,.,.,.,.,.
CCN(CC1COc2ccccc2O1)C(=S)Nc1ccc(F)cc1 (stereo not given),-,-,-,-,-,-
O=C(C1CCCN(c2nc(-c3ccccc3)nc3c2CCC3)C1)N1CCNCC1 (stereo not given),-,.,.,.,.,.
COc1ccc(NC(=S)NC(=O)/C=C/c2ccco2)c(OC)c1,35µM,-,-,-,-,-
CC(C)c1nc(OCC(=O)N2CCCC2)c(C#N)c2c1CCCC2,-,.,.,.,.,.
CCCC(=O)c1cc(O)c(O)cc1O,1.6µM,.,.,.,.,.
O=C(NC(NC(=S)Nc1ccc(Cl)c(Cl)c1)C(Cl)(Cl)Cl)c1ccco1 (stereo not given),2.8µM,-,-,?,-,-
Cc1cccc(NC(=S)NC2CCCC2)c1C,?,-,-,-,-,-
CCNc1ccc(Br)cc(C(=O)/C=C/c2ccc(Cl)cc2Cl)c1=O,7.1µM,-,-,-,-,-
C1CCC(COCCc2noc(C3CCCNC3)n2)C1 (stereo not given),-,.,.,.,.,.
Cc1cccc(NC(=O)c2ccc([N+](=O)[O-])s2)n1,-,-,-89,?,-,-
CC1=C[C@@H](CNS(=O)(=O)c2ccccc2)[C@H](C(C)C)C[C@H]1CC(=O)NCc1ccc(C#N)cc1,35µM,.,.,.,.,.
COc1cccc(C2=Cc3ccc(F)cc3C(CC(C)=O)N2c2ccc(C#CC3(O)CCCCC3)cc2)c1 (stereo not given),16µM,.,.,-,.,-
c1coc(-c2cnc3ccccc3n2)c1,40µM,.,.,-,.,-
CCC(=O)OC1(C)C(=O)C2=COC(c3ccc(OC)cc3)=CC2=C(Br)C1=O (stereo not given),50µM,-,-,-,-,-
CCOC(=O)C(N)CSC1CC(=O)N(c2ccc(OCC)cc2)C1=O (stereo not given),-,-,-,-,-,-
Cc1ccc2c(CN(C)Cc3ccc(OC(F)F)cc3)cc(=O)oc2c1,-,.,.,.,.,.
COC(=O)c1ccc2nc(-c3ccc(F)cc3)c(Cc3ccsc3)n2c1,7.1µM,.,.,-,.,-
O=C(NCc1cccnc1)c1cc(S(=O)(=O)N2CCCCC2)ccc1Cl,-,-,-,-,-,-
CCCCCn1c(COc2ccccc2Cl)n[nH]c1=S,28µM,.,.,.,.,.
Cc1ccc(-c2cccc(COc3cnc4c(ccn4CC(=O)O)c3)c2)cc1,-,.,.,.,.,.
CCOC(=O)c1nn(-c2ccccc2)c(=O)c2c(N)scc12,35µM,-,-,-,-,-
COc1cccc(-c2cccc(COc3cnc4c(ccn4CC(=O)O)c3)c2)c1F,50µM,.,.,.,.,.

# Compound activity deposited in PubChem by National Center for Advancing Translational Sciences (NCATS).
